Hit rate of the full screen: of about 310,000 compounds, about 14,000 (4.5%) showed an effect of 50% or more. The effect is printed as a negative number. Only a selection was taken, and strong results are over-represented in it overall.
Each compound was assayed against human ether-à-go-go-related gene (hERG) potassium channel (human, UniProt Q12809) (assay: primary screen, population patch clamp on CHO cells stably expressing hERG; higher = less effect of the substance).
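Note: peak tail current of the secondary pulse compared with the same well before compound.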

human ether-à-go-go-related gene (hERG) potassium channel, sequence (Q12809 whole entry, looked up): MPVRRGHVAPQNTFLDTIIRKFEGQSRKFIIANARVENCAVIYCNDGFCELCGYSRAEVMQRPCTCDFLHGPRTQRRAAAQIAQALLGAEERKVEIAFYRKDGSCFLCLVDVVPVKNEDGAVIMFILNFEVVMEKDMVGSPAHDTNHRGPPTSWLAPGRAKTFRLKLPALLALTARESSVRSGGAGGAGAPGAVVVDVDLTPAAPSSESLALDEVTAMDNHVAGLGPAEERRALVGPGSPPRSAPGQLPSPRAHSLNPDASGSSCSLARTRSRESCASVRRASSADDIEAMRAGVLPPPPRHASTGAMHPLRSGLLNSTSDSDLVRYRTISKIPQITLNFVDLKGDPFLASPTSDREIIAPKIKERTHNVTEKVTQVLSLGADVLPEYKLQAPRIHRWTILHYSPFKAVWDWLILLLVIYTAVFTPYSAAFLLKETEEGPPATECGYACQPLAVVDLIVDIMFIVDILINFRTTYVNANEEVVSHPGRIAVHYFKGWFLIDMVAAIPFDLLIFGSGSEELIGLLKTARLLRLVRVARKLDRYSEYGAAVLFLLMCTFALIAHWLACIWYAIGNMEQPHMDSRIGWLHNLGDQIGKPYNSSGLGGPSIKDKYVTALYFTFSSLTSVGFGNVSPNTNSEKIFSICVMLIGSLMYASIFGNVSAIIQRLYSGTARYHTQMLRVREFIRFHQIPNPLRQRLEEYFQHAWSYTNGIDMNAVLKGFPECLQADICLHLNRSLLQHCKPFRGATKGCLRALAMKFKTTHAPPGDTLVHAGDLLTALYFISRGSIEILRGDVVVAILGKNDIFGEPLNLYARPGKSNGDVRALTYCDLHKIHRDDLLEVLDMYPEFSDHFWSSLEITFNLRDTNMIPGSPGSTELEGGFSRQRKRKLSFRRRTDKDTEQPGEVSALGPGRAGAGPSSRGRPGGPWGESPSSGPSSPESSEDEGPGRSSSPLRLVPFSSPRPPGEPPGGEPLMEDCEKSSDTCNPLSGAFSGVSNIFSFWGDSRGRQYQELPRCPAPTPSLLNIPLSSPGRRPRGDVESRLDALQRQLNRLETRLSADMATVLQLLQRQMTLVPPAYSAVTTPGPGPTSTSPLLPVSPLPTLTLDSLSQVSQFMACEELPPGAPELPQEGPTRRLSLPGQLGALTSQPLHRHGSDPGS

Row | Structure (SMILES) | hERG current change (%, negative = inhibition) at 10uM
1 | CCOC(=O)C1C(=O)C=C(c2ccc(C)cc2)CC1c1cccc([N+](=O)[O-])c1 (stereo not drawn) | -4.88%
2 | O=C(NCCN1CCN(c2ccccc2)CC1)Nc1ccccc1Br | -52.1%
3 | CCc1ccccc1N(CC(=O)NCc1ccco1)C(=O)CCC(=O)Nc1nccs1 | 0.493%
4 | COc1ccc(S(=O)(=O)Nc2ccccc2C(=O)N2CCOCC2)cc1C | -0.937%
5 | COc1cccc(OC(=O)N2CCOCC2)c1 | 8.3%
6 | Cc1ccccc1-c1nnn(CC(=O)N2CCN(C(=O)c3ccco3)CC2)n1 | -40.1%
7 | COc1ccc(C(=O)N/N=C/c2ccc(OC)c(COc3ccc(F)cc3F)c2)cc1 | 3.74%
8 | O=C(Nc1ccccc1)c1ccc2c(c1)OCCCO2 | -10.7%
9 | Cc1cc(-c2ccc(C)c(S(=O)(=O)NCc3ccc(Br)cc3)c2)on1 | -31%
10 | COc1ccc(-n2c(SCC(=O)Nc3ccc4c(c3)OCO4)nc3c(c2=O)SCC3)cc1 | -10.9%
11 | COc1cccc(CN(C)C(=O)c2cc(S(=O)(=O)NC3CCCCC3)ccc2C)c1OC | -4.41%
12 | Cc1cc(NC(=O)c2ccc(F)cc2)ccc1NC(=O)c1ccco1 | 2.98%
13 | COc1ccc(/C=C/c2cc(C(F)(F)F)[nH]c(=O)n2)cc1OC | -6.91%
14 | CCCN(Cc1ccccc1)C(=S)Nc1ccc(OC(F)F)cc1 | -41%
15 | O=C(Nc1cccc(F)c1)/C(=C\c1cccnc1)NC(=O)c1ccco1 | -22.4%
16 | CCc1cc(=O)[nH]c(SCC(=O)Nc2cc(C)on2)n1 | -4.55%
17 | O=C(COc1ccc(Cl)cc1)N1CCN(Cc2ccccc2)CC1 | -32.9%
18 | CN(C)C(CNC(C(=O)Nc1ccc(F)cc1)c1ccccc1)c1ccccc1 (stereo not drawn) | -70.6%
19 | O=C(Nc1cccc(Cl)c1)/C(=C\c1cccnc1)NC(=O)c1ccco1 | -67%
20 | COc1ccc(OC)c(N2CC(O)(c3ccccc3)[N+]3=C2SCCC3)c1.[Br-] (stereo not drawn) | -72.6%
21 | O=C(c1ccc(F)cc1)C1CCN(C(=O)NCc2ccccc2)CC1 | -6.67%

Row | Structure (SMILES) | hERG current change (%, negative = inhibition) at 10uM
22 | O=C(Nc1ccc(F)cc1F)C1CCCN1S(=O)(=O)c1ccc(-c2ccc(=O)[nH]n2)s1 (stereo not drawn) | -33.5%
23 | CCOc1ccccc1NC(=O)CC1NCCNC1=O (stereo not drawn) | -8.89%
24 | COc1ccc2[nH]c(CN3CCN(CC(C)C)C(CCO)C3)c(C)c2c1 (stereo not drawn) | 5.18%
25 | CN(C)S(=O)(=O)c1cccc(NC(=O)c2cccc(S(=O)(=O)N3CCc4ccccc43)c2)c1 | -4.62%
26 | Cc1cccc(NC(=O)CC2C(=O)NCCN2C(=S)Nc2ccccc2)c1 (stereo not drawn) | 1.17%
27 | CN(C)C(CNC(=O)CSc1nc2ccccc2c(=O)n1Cc1ccco1)c1ccccc1 (stereo not drawn) | -67.1%
28 | COc1ccc2[nH]cc(C(=O)CN(C)CCc3ccc(OC)c(OC)c3)c2c1 | -70.3%
29 | O=C(c1cccnc1Nc1ccccc1F)N1CCOCC1 | 11.7%
30 | CCN(CC)c1ccc(C(=O)NC(=S)Nc2cc(S(=O)(=O)N3CCOCC3)ccc2-n2cncn2)cc1 | -7.1%
31 | Cc1ccc(NS(=O)(=O)c2ccc(-c3cnc(C4CC4)o3)cc2)c(C)c1 | 2.08%
32 | CCCOc1ccc(-c2c(C(=O)N/N=C/c3ccccc3)nnn2-c2nonc2N)cc1 | 4.98%
33 | O=C(O)CCCSc1nccn1-c1ccccc1 | 22.3%
34 | CC1(OC(=O)CCc2ccccc2)C(=O)C=C2C=C(c3ccc(C#N)cc3)N(c3ccccc3)C=C2C1=O (stereo not drawn) | 14.3%
35 | CC(C)N(CCn1c(SCC(=O)N2CC(=O)Nc3ccccc32)nc2ccccc2c1=O)C(C)C | -76.6%
36 | CCCN(C(=O)c1ccccc1Cc1ccccc1)C1CCS(=O)(=O)C1 (stereo not drawn) | -0.454%
37 | COC(=O)C1=C(c2ccc(OC)c(OC)c2)C[C@@H]2CC[C@H]1N2C(=O)N1CCC(C)CC1 | 5.39%
38 | COC(=O)[C@H](Cc1ccccc1)NC(=O)N1CCCCCC1 | 13.5%
39 | O=C(OCC(=O)N1CCCC1=O)C1CCN(S(=O)(=O)c2c(Cl)cccc2Cl)CC1 | -36.1%
40 | O=C(NCC1CCCCC1)C1(CC2CC(c3ccc(Cl)cc3)=NO2)CCNCC1 (stereo not drawn) | -71.6%
41 | COc1ccc(Cl)cc1C(=O)C1CCCN(Cc2cnc(N3CCOCC3)s2)C1 (stereo not drawn) | -57.6%
42 | Cc1ccc(NC(=O)COC(=O)c2ccc3c(c2)OCCO3)cc1S(=O)(=O)N1CCOCC1 | 6.16%

Row | Structure (SMILES) | hERG current change (%, negative = inhibition) at 10uM
43 | COc1ccc(CNC(=O)[C@H](Cc2c[nH]c3ccccc23)NC(=O)[C@@H]2Cc3ccccc3CN2)cc1 | -53.9%
44 | CCc1ccc2c(CN(CC)Cc3nc4ccccc4c(=O)[nH]3)cc(=O)oc2c1 | -71.6%
45 | Cc1ccc(NC(=O)c2ccc(OC(F)F)cc2)cc1S(=O)(=O)N(C)C | -10.4%
46 | CSc1nc2c(c(=O)[nH]1)C(c1ccccc1Cl)CC(=O)N2 (stereo not drawn) | 12.8%
47 | Cc1ccc(C2=NN(CCC(=O)NCCCN3CCOCC3)C(=O)CC2)cc1 | -52.3%
48 | Cc1ccc(-c2cc(C(=O)N/N=C/c3ccc(F)cc3)n[nH]2)o1 | 4.98%
49 | CCOC(=O)N1CCN(C(=O)c2nc3ccccc3s2)CC1 | -0.815%
50 | COc1ccc(NC(=O)CSc2nnc(Cc3ccccc3)c(=O)n2N)c(OC)c1 | -18.1%
51 | COc1ccc(C)cc1NC(=O)C1CCCN1S(=O)(=O)c1ccc2c(c1)CCC(=O)N2 (stereo not drawn) | -50.8%
52 | CC(Nc1ncnc2ccccc12)c1ccccc1 (stereo not drawn) | 5.95%
53 | COc1ccc(-c2nnc(SCC(=O)N3CCOCC3)o2)cc1 | -1.92%
54 | CCNC(=O)c1ccc2c(c1)C1C3CCC(C3)C1C(c1ccccc1)N2 (stereo not drawn) | -5.8%
55 | CC(NC(=O)COc1ccccc1)C(c1ccccc1)N1CCN(C)CC1 (stereo not drawn) | -9.29%
56 | COc1cc(/C=N/NC(=O)c2ccoc2C)ccc1O | -3.54%
57 | COc1ccc2cc(C(=O)C3CCCN(Cc4cnc(N5CCOCC5)s4)C3)ccc2c1 (stereo not drawn) | 14.6%
58 | COc1cccc(C(=O)NCC(=O)N/N=C/c2cn[nH]c2-c2ccccc2)c1 | -4.6%
59 | O=C(CN1CCN(Cc2ccc(F)cc2Cl)C1=O)NCCCN1CCOCC1 | -2.72%
60 | COc1ccc(N2CCN(c3ncnc4scc(-c5ccccc5)c34)CC2)cc1 | 18.6%
61 | O=C1N(C2CCCC2)C[C@@H]2C[C@@H](c3cn[nH]c3-c3ccc(Cl)cc3)N3CCC[C@@]123 | -37.8%
62 | O=C1NC(=S)N/C1=C/c1cc([N+](=O)[O-])ccc1O | 12.8%
63 | O=C(NCC(c1cccnc1)N1CCN(c2ccc(F)cc2)CC1)c1ccc(F)cc1 (stereo not drawn) | -47.6%

Source: article PMC4336329 (PLoS ONE, 2015)
